Reference: PubChem BioAssay (EPA / NIEHS)
Activity calls are given as the source filed them. Rule for the calls: active = hit-call score of the fitted dose curve at least 0.9, where 1 is the maximum; inactive = score below 0.9.

Experiment: Tanguay_ZF_120hpf_DP24: Oregon State University Tanguay Lab 24 Hour Post-fertilization zebrafish Assay for Delayed Development (AID 2284390)
Procedure: Tanguay_ZF_120hpf is a whole embryo, multiplexed endpoint assay using zebrafish larvae exposed for 120 hours post fertilization on a 96-well plate.Tanguay_ZF_120hpf_DP24 is […] measured or calculated from the Tanguay_ZF_120hpf assay. It is designed to make measurements of zebrafish development as detected with brightfield microscopy of developing zebrafish embryos.Data from the assay component Tanguay_ZF_120hpf_DP24 was analyzed into 1 assay endpoints. This assay endpoint, Tanguay_ZF_120hpf_DP24, was analyzed in the positive analysis fitting direction relative to DMSO as the negative control and baseline of activity. Using a type of morphology reporter, gain-of-signal activity can be used to understand changes in developmentals as they relate to the whole embryo. To generalize the intended target to other relatable targets, this assay endpoint is annotated to the zebrafish development intended target family, where the subfamily is embryonic morphogenesis.
Zebrafish husbandry: Tropical 5D wild-type adult zebrafish were housed in at an approximate density of 1000 per 100 gallon tank at the Sinnhuber Aquatic Research Laboratory, Oregon State University, Corvallis, OR. Each tank was kept at standard laboratory conditions of 28C on a 14-h light/10-h dark photoperiod in fish water consisting of reverse osmosis water supplemented with a commercially available salt (Instant Ocean). Spawning funnels were placed into the tanks the night prior, and embryos were collected and staged. To increase bioavailability, the chorion was enzymatically removed using pronase (63.6mg/ml, >/= 3.5U/mg, Sigma-Aldrich: P5147) at 4 hours post fertilization (hpf) using a custom automated dechorionator.Chemical exposures: Six hpf dechorionated embryos were placed 1 embryo per well in a 96-well plate prefilled with 90 ul of EM using automated embryo placement systems (AEPS). Ten microliters of each row of dilution plate 2 was added to 2 exposure plates. The final DMSO concentration used was 0.64% (vol/vol). Thirty-two embryos were also exposed to 5uM trimethyltin chloride (positive control). Plates were sealed to prevent evaporation and foil covered to reduce light exposure and kept in a 28C incubator. Embryos were statically exposed until 120 hpf. At 24 hpf, embryos were assessed for photomotor response using a custom photomotor response analysis tool (PRAT) and for developmental toxicity endpoints (MO24: mortality at 24 hpf, DP: developmental progression, SM: spontaneous movement, and NC: notochord distortion). At 120 hpf, locomotor activity was measured using Viewpoint Zebralab and assessed for 13 endpoints. Zebrafish acquisition and analysis program (ZAAP), a custom program designed to inventory, acquire, and manage zebrafish data, was used to collect developmental endpoints as either present or absent (i.e., binary responses were recorded). If mortality occurred for an embryo (at either 24 or 120 hpf), the non-mortality endpoints were not measured.

| SMILES | outcome | AC50 |
| --- | --- | --- |
| FC(F)(F)C(F)(F)C(F)(F)C(F)(F)CCI | inactive |  |
| O=S(=O)(OCC(F)F)C(F)(F)F | inactive |  |
| O=C(CC(=O)C(F)(F)C(F)(F)F)C(F)(F)F | inactive |  |
| OCC(F)(F)C(F)(F)C(F)(F)F | inactive |  |
| FC(F)(F)C(F)(F)C(F)(F)C(F)(F)C(F)(F)C(F)(F)C(F)(F)C(F)(F)CCS | inactive |  |
| O=C(O)C(F)(F)C(F)(F)C(F)(F)C(F)(F)C(F)(F)C(F)(F)C(F)(F)C(F)(F)C(F)(F)C(F)(F)C(F)(F)C(F)(F)F | inactive |  |
| OCC(F)(F)C(F)(F)C(F)(F)C(F)(F)C(F)(F)C(F)(F)F | inactive |  |
| O=C(O)C(F)(OC(F)(F)C(F)(OC(F)(F)C(F)(F)C(F)(F)F)C(F)(F)F)C(F)(F)F (stereo not given) | inactive |  |
| O=C(O)C(F)(F)C(F)(F)C(F)(F)C(F)(F)C(F)(F)C(F)(F)C(F)(F)C(F)(F)C(F)(F)C(F)(F)C(F)(F)C(F)(F)C(F)(F)F | inactive |  |
| FC(F)(F)C(F)(F)C(F)(F)C(F)(F)C(F)(F)C(F)(F)C(F)(F)Br | inactive |  |
| N=C(N)C(F)(F)C(F)(F)C(F)(F)C(F)(F)C(F)(F)C(F)(F)C(F)(F)F | inactive |  |
| O=C(O)C(F)(F)C(F)(F)F | inactive |  |
| C=C(C)C(=O)OCCC(F)(F)C(F)(F)C(F)(F)C(F)(F)C(F)(C(F)(F)F)C(F)(F)F | inactive |  |
| FC(F)(F)C(F)(F)C(F)(F)C(F)(F)C(F)(F)CCI | inactive |  |
| O=C(O)C(F)(F)C(F)(F)C(F)(F)F | inactive |  |
| O=C(O)C(F)(F)C(F)(F)OC(F)(F)F | inactive |  |
| COC(=O)CCC(F)(F)C(F)(F)C(F)(F)C(F)(F)F | inactive |  |
| OCCCC(F)(F)C(F)(F)C(F)(F)C(F)(F)C(F)(F)C(F)(F)C(F)(F)F | inactive |  |
| O=C(O)C(F)(F)C(F)(F)C(F)(F)C(F)(F)C(F)(F)C(F)(F)C(F)(F)C(F)(F)C(F)(F)C(F)F | inactive |  |
| O=S(=O)(OCCOC(F)(F)F)C(F)(F)F | inactive |  |

| SMILES | outcome | AC50 |
| --- | --- | --- |
| O=P(O)(O)OCCC(F)(F)C(F)(F)C(F)(F)C(F)(F)C(F)(F)C(F)(F)F |  | 57.9 µM (active) |
| O=C(O)C(F)(F)C(F)(F)C(F)(F)C(F)(F)C(F)(F)C(F)(F)C(F)(F)C(F)(F)Cl | inactive |  |
| O=C(O)C=C(C(F)(F)F)C(F)(F)F | inactive |  |
| FC(F)(F)C(F)(F)C(F)(F)C(F)(F)C(F)(F)C(F)(F)C(F)(F)I | inactive |  |
| O=C(O)C(F)(OC(F)(F)C(F)(OC(F)(F)C(F)(OC(F)(F)C(F)(F)C(F)(F)F)C(F)(F)F)C(F)(F)F)C(F)(F)F (stereo not given) | inactive |  |
| C=CC(=O)OCC(F)(F)C(F)(F)C(F)(F)C(F)(F)COC(=O)C=C |  | 28.1 µM (active) |
| C=CC(F)(F)C(F)(F)C(F)(F)C(F)(F)C(F)(F)C(F)(F)C(F)(F)C(F)(F)F | inactive |  |
| C=C(C)C(=O)OCC(F)(F)C(F)(F)C(F)(F)C(F)(F)C(F)(F)C(F)(F)C(F)(F)F | inactive |  |
| FC(F)(F)C(F)(F)C(F)(F)C(F)(F)C(F)(F)C(F)(F)CC1CO1 (stereo not given) | inactive |  |
| O=S(=O)(O)C(F)(F)C(F)(F)C(F)(F)C(F)(F)C(F)(F)C(F)(F)C(F)(F)F | inactive |  |
| OCC(F)(F)C(F)(F)C(F)(F)C(F)F | inactive |  |
| OCCCC(F)(F)C(F)(F)C(F)(F)F | inactive |  |
| Cc1ccc(S(=O)(=O)OCC(F)(F)C(F)(F)C(F)(F)C(F)(F)C(F)(F)C(F)F)cc1 | inactive |  |
| CC(C)(C)C(=O)CC(=O)C(F)(F)C(F)(F)C(F)(F)F | inactive |  |
| FC(F)(F)C(F)(F)C(F)(F)N(C(F)(F)C(F)(F)C(F)(F)F)C(F)(F)C(F)(F)C(F)(F)F | inactive |  |
| CCO[Si](CCC(F)(F)C(F)(F)C(F)(F)C(F)(F)C(F)(F)C(F)(F)F)(OCC)OCC | inactive |  |
| O=C(O)C(F)(F)C(F)(F)C(F)F | inactive |  |
| OCC(F)(F)C(F)(F)C(F)(F)C(F)(F)C(F)(F)C(F)F | inactive |  |
| C=C(C)C(=O)OCC(F)(F)C(F)(F)C(F)(F)F | inactive |  |
| FC(F)(F)C(F)(F)CNCC(F)(F)C(F)(F)F | inactive |  |
